# Measurements from PubChem BioAssay (NCI).
# This is part of a sample that, as a whole, favours compounds with a hit. Of some 83,000 tested, about 20% had one in any assay.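 For each line, cells grew in 96-well plates with the test compound present at a single concentration for 48 hours.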 Values without a mark were called inactive. Calls of active or inactive are those of the source. Rule for the calls: active = growth percent below 10; inactive = the rest.
# Legend:
# Experiment in all cases: NCI-60 one-dose screen, 48 h (100 = growth as untreated, 0 = no growth, -100 = all killed)
# Conditions in all cases: 10 µM unless noted
# HCT-15 colon = system: HCT-15 colon
# HT29 colon = system: HT29 colon
# SNB-19 CNS = system: SNB-19 CNS
# U251 CNS = system: U251 CNS
# PC-3 prostate = system: PC-3 prostate
# SK-MEL-5 melanoma = system: SK-MEL-5 melanoma
# UACC-62 melanoma = system: UACC-62 melanoma
# LOX IMVI melanoma = system: LOX IMVI melanoma
# SK-MEL-28 melanoma = system: SK-MEL-28 melanoma
Structure (SMILES),growth (HCT-15 colon),growth (HT29 colon),growth (SNB-19 CNS),growth (U251 CNS),growth (PC-3 prostate),growth (SK-MEL-5 melanoma),growth (UACC-62 melanoma),growth (LOX IMVI melanoma),growth (SK-MEL-28 melanoma)
CCN(CC)CCOc1ccc(/C(=C(/C)c2ccccc2)c2ccc(OC(C)=O)cc2)cc1,80.2%,67.2%,107%,103%,96.9%,100%,103%,102%,105%
CN(CCCCN(C[C@H]1Cc2ncccc2CN1)[C@H]1CCCc2cccnc21)C1CCC(F)(F)CC1,70.4%,82.3%,90.5%,81.6%,83.8%,104%,98.2%,93.3%,106%
CC(C)(C)n1cc(-c2ccnc(NCCCNS(=O)(=O)c3ccc(F)cc3)c2)c(-c2cccc(O)c2)n1,0.588% (active),13.9%,71.3%,50.5%,27.5%,13.3%,59.8%,-51.5% (active),39.2%
C=C1C(=O)O[C@@H]2[C@@H]3O[C@@](C)(CC/C=C(\C)CCC[C@@H]2C)[C@H](O)C[C@@H]13,38.9%,32.3%,84.3%,56.4%,39.8%,48.2%,17.2%,44%,80.5%
COc1ccc(C(=O)N2NC(=O)/C(=C/c3ccccc3F)N=C2c2ccccc2)cc1,112%,113%,99%,96.7%,104%,113%,102%,102%,112%
O=C(O)c1nc(-c2ccccc2)oc1N1CCOCC1,101%,108%,92.3%,90.9%,100%,105%,85.2%,108%,98.7%
CCOC(=O)c1ccc2c(c1)nc(-c1ccc(OCc3ccccc3)c(OC)c1)n2-c1cc(C(C)(C)C)[nH]n1,59.4%,71.7%,105%,91.9%,55.5%,65.3%,84.3%,,107%
O=C1NC(=C(Cl)Cl)/C(=N/S(=O)(=O)N2CCC(C3(C(F)(F)F)N=N3)CC2)N1,-60.6% (active),-10.2% (active),86.7%,45.2%,89.6%,92%,91.7%,,99.1%
CCOC(=O)C1C(=O)C=C(c2ccc(OC)cc2)CC1c1sc(N(C)Cc2ccccc2)nc1Cl (configuration not stated),93.3%,88.1%,74.1%,84.8%,62.9%,81%,46.1%,92.1%,93.7%
CCOC(=O)c1ccc(NC(=O)N2CC(C)OC(C)C2)cc1 (configuration not stated),96.2%,101%,93.2%,97.4%,103%,99.7%,87.6%,96%,98.5%
O=S(=O)(NCCCNc1nccc(-n2ccc3cccnc32)n1)c1cccc(C(F)(F)F)c1,103%,111%,102%,97.8%,103%,106%,98.8%,99.9%,106%
NC1N=C(SCC(=O)N2CCN(c3cc4c(cc3F)c(=O)c(C(=O)O)cn4C3CC3)CC2)NC(=O)/C1=C/c1ccc(Cl)cc1 (configuration not stated),97.3%,111%,99.7%,99.8%,95.4%,102%,99.9%,102%,110%
CCN1CCN(c2nc(NNC(=O)c3ccccc3)nc(N3CCN(C(c4ccccc4)c4ccccc4)CC3)n2)CC1,25.7%,1.28% (active),72.5%,49.4%,48.5%,-92.4% (active),80%,-44.6% (active),82.9%
CC1CN(c2oc(-c3ccccc3)nc2C#N)CC(C)O1 (configuration not stated),103%,106%,100%,103%,102%,93.1%,97%,,104%
CC(C)(C)n1cc(-c2ccnc(NCCCNS(=O)(=O)c3ccc(Cl)cc3)c2)c(-c2cccc(O)c2)n1,-65.3% (active),-49.3% (active),24.6%,-43.7% (active),-0.444% (active),-87.8% (active),-2.46% (active),-88.4% (active),-67.1% (active)
N=C(N)c1ccc(-c2ccc(-c3ccc4ccccc4c3)s2)cc1,3.41% (active),-42% (active),97.1%,27%,91.6%,93.9%,96.9%,,100%
CSc1nc2c(c(=O)[nH]1)C(c1ccc(C)cc1)C=C(C(=O)O)N2 (configuration not stated),105%,118%,133%,109%,109%,102%,129%,,99.9%
Cc1ccc(-c2nc(C(Cl)Cl)n3nc(-c4ccccc4)cc3n2)cc1,-26.8% (active),-43.6% (active),27.4%,-42.1% (active),-13% (active),78.5%,-8.44% (active),,85.9%
CCC1=CCC[C@@]2(C)CCC[C@@]3(C)CCCC(C)(C)[C@]1([O-])[O+]32,108%,102%,102%,103%,96.5%,101%,103%,,96.8%
Clc1cc(Cl)c2nc(-c3ccc(-c4ccc(/C=N/NC5=NCCN5)cc4)s3)cn2c1,38%,35%,100%,87.2%,76.5%,88%,98.8%,,99.7%
COc1ccc(/C=C2\CN(Cc3cn(CCNc4ccnc5cc(Cl)ccc45)nn3)C/C(=C\c3ccc(OC)c(OC)c3)C2=O)cc1OC,76%,-42.4% (active),58.1%,6.39% (active),12.1%,10.8%,7.74% (active),-28.3% (active),21.6%
Cc1[nH]c2ccc(F)cc2c1CCNC(=O)C1CCN(C(=O)c2ccccc2)CC1,94.4% [25 µM],95.2% [25 µM],86.3% [25 µM],90.7% [25 µM],71% [25 µM],76% [25 µM],82.5% [25 µM],,96.4% [25 µM]
COc1ccc(-c2ccc(-c3ccc(C(=N)N)s3)s2)cc1Cl,-76% (active),-84% (active),35.2%,-86.2% (active),-92% (active),67.5%,-92.1% (active),,90.1%
COc1ccc(C(=O)N2NC(=O)/C(=C/c3cn(-c4ccccc4)nc3-c3ccccc3)N=C2c2ccccc2)cc1,98.2%,99%,88.6%,91.2%,95.3%,105%,93%,99.2%,105%
Cc1ccc(-c2cc3nc(C(Cl)Cl)nc(-c4ccccc4C)n3n2)cc1,33.2%,8.13% (active),70.2%,46.3%,43.1%,82.6%,59.7%,,89.1%
CC(C)(C)c1[nH]nc2c1C(c1cc3ccccc3[nH]c1=O)Nc1cc(C(=O)Nc3ccc(Cl)cc3)ccc1N2 (configuration not stated),98.8%,91.3%,90.5%,60.5%,61.4%,70.2%,73.1%,,81.7%
c1ccc(-c2nc(N3CCNCC3)c3nc(-c4ccccc4)oc3n2)cc1,-81.3% (active),-86.6% (active),5.98% (active),-93.5% (active),-62.3% (active),36.2%,-92.8% (active),,101%
COc1cc2c(=O)n(C3CCCCCC3)c3c4cc[nH]c4ncc3c2cc1OC,62.9%,79.9%,85.1%,67%,78.1%,87.2%,99.9%,60.8%,105%
CCN(CC)c1ccc(N=O)cc1,3.87% (active),-3.9% (active),93.1%,42.9%,44.6%,87.2%,73.4%,15%,88.3%
OC(c1cc2cc(Br)ccc2c2cc(Br)ccc12)C1CCCCN1 (configuration not stated),-71.6% (active),-82.5% (active),-70.9% (active),-94.5% (active),-88.5% (active),-1.27% (active),-79.4% (active),-62% (active),-93.2% (active)
